In PubChem BioAssay AID743279 (National Center for Advancing Translational Sciences (NCATS), 2014) one finds activity change data, which are given here for 91 compounds.

The whole screen tested about 360,000 compounds, of which about 17,000 (4.7%) were called active. Roughly 5% stayed inconclusive and do not appear here. What follows is part of a selection rich in actives, with near analogues and random picks from the rest. A number with no mark means an inactive call. No stated cut-off is given here; in the data, active means activity change below about -50%; inconclusive means mostly about -30% to -49%; inactive means weaker than that.
On the % scale 0 is the no-effect control and ±100 the full control effect.

The assay is described as follows: qHTS for Inhibitors of Inflammasome Signaling: IL-1-beta AlphaLISA Primary Screen. The following applies: THP-1 LPS/ATP IL-1B secretion, 16 h; at 57.5 µM, hits give low values. A digest of the protocol: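 Secreted IL-1B measured by AlphaLISA bead assay after 16 h compound exposure of THP-1 cells; compounds (final up to 57.5 uM) added 1 h before LPS (250 ng/mL) and ATP (1.25 mM) stimulation; lower signal means less secretion.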
On the technique in general: Quantitative high-throughput screening tests each substance at several concentrations.
As to `O=C(NCc1ccccc1)C1=C[C@@H](C2CCCCC2)C[C@@H](OCc2ccc(CO)cc2)O1`, the activity change is -17.5%.

On to `CCOc1ccc(NS(=O)(=O)c2ccc(C(=O)NCC3CCCO3)cc2)cc1` (stereo unspecified), for which the activity change is 8.79%.

In the case of `O=C(CCNS(=O)(=O)c1ccc(Br)cc1)NCC1CCCO1` (stereo unspecified), the activity change was -2.41%.

As for `C/C(CC(=O)Nc1ccc(Cl)cc1)=N\NC(=O)C(=O)NCCO`, the activity change is 11.5%.

On to `COc1ccc2sc(-c3ccc(N(C)C)cc3)c(C#CCO)c2c1`, for which the activity change was -3.05%.

Regarding `O=C1CCN(CCCc2ccccc2)CCN1CCO`, the activity change is -16.8%.

With `CN(C)c1ccc(/C=C/C(=O)c2ccc(C(C)(C)C)cc2)cc1[N+](=O)[O-]`, the activity change was -95.8% (active).

With `CCOc1ccc(OCC)c(-c2c(=O)n(OCc3ccc(Cl)cc3)c3ccccc3[n+]2[O-])c1`, the activity change is -67% (active).

As to `Cc1c(NC(=O)CSc2cccc3cccnc23)c(=O)n(-c2ccccc2)n1C`, the activity change is -96.5% (active).

As to `C=CCn1c(=O)n(C)c2c(=O)n(C)c(=O)n(C)c21`, the activity change was -2.57%.

Turning to `O=C(Nc1cccnc1)c1cc(Cl)ccc1Cl`, the activity change was -60.5% (active).

For `O=C(O)c1ccc(NC(=O)c2cn(-c3ccccc3)nc2-c2ccc(Cl)cc2)cc1`, the activity change was -53.3% (active).

Take `CCC(=O)N1CCC(C)(C(=O)Nc2cc(OC)c(OC)c(OC)c2)C1` (stereo unspecified): the activity change is 33.3%.

For `Cc1cccc(N(C)C(=O)c2cc3c(=O)[nH]c4ccc(C)cc4c3s2)c1`, the activity change is 3.44%.

For the compound `O=C(C=CC(=O)Nc1ccc(F)cc1F)Nc1ccc(F)cc1F`, the activity change was 36.7%.

Take `CCNC(=O)C1(C)CCCN(C(=O)c2ccc3ccccc3n2)C1` (stereo unspecified): the activity change was -16.3%.

For the compound `Cc1cccc(N(C(=O)c2sc(C)nc2C)C(C(=O)NCC2CCCO2)c2ccccc2)c1` (stereo unspecified), the activity change is 17.8%.

Turning to `Cc1cc(NC(=O)CSc2nccn2-c2ccc([N+](=O)[O-])cc2)no1`, the activity change is 45.3%.

As for `NC(=O)c1ncn([C@@H]2O[C@H](CN=C3NS(=O)(=O)c4ccccc43)[C@@H](O)[C@H]2O)n1`, the activity change is 21.3%.

As for `COc1ccc(-c2cc(C(=O)N/N=C/c3cccnc3)c3ccccc3n2)c(OC)c1`, the activity change is -5.72%.

`Cc1nc2ccccc2c(C(=O)O)c1-c1ccccn1`: the activity change is 12.8%.

In the case of `Cc1ccc(Nc2nc(Cl)c(C=O)s2)cc1`, the activity change is -13.1%.

With `COc1cc(C(O)c2nc(-c3cnn(C)c3)cs2)ccc1F` (stereo unspecified), the activity change is 25.9%.

Take `COc1ccc(NC(=O)N(C)C[C@H]2Oc3ncc(C#C[C@@H](C)O)cc3C(=O)N([C@H](C)CO)C[C@H]2C)cc1`: the activity change is -13.1%.

Turning to `CC(=O)NC(Cc1c[nH]c2ccccc12)C(=O)NCCc1ccccc1` (stereo unspecified), the activity change was -9.89%.

Take `COc1ccccc1CC1(C)C(=O)Nc2ccc(OC(F)(F)F)cc21` (stereo unspecified): the activity change was 4.75%.

As for `CCC(=O)Nc1ccc2c(c1)nc(CCN1CCN(c3ccccn3)CC1)n2C`, the activity change is -3.98%.

`CC(=O)c1ccc(OCC(=O)N(C)C2CCS(=O)(=O)C2)cc1` (stereo unspecified): the activity change was -0.496%.

Turning to `CC1=C(C(=O)N(C(C)C)C(C)C)CC(CC(=O)NCC2CCCCC2)C(=O)N1Cc1ccccc1` (stereo unspecified), the activity change was -28.7%.

As to `CC(C)(C)OC(=O)NCCCCCNC(=O)c1[nH]cnc1C(=O)Nc1nccs1`, the activity change is -8.09%.

Take `COCc1c(N)c(C)nc(Cl)c1C#N`: the activity change is 0%.

Take `C/C(CC(=O)Nc1cccc(F)c1)=N\NC(=O)C(=O)NC1CCCCC1`: the activity change was -10.5%.

As for `O=C(Nc1ccncc1)c1ccc([N+](=O)[O-])cc1Cl`, the activity change was -15%.

With `OC(CNCCc1ccc(Cl)cc1Cl)COc1ccccc1` (stereo unspecified), the activity change was -91.8% (active).

As to `CCN(CC)CCNC(=O)c1ccc(NS(=O)(=O)c2ccc3c(c2)OCCO3)cc1`, the activity change is -6.92%.

On to `Cc1ccc(Cn2c(C)nc3c(c2=O)c2nc4ccccc4nc2n3Cc2ccco2)cc1`, for which the activity change was -83.5% (active).

On to `CC1(C(=O)NCc2ccccc2)CN(S(C)(=O)=O)CC(=O)N1CC(F)(F)F` (stereo unspecified), for which the activity change is 30.7%.

Turning to `Cc1nc(/N=C(\N)NC(=O)NC2CCCCC2)nc2ccccc12`, the activity change was -104% (active).

As to `Cc1ccnc(SC2CC(=O)N(c3ccccc3)C2=O)n1` (stereo unspecified), the activity change was -12.7%.

With `COc1ccc(CCNC2=C(Cl)C(=O)N(Cc3ccccc3)C2=O)cc1OC`, the activity change is -67.7% (active).

Regarding `Cc1ccc(NC(=O)C(C)OC(=O)C2CC3CCCC(C2)C3=O)cc1S(=O)(=O)N1CCOCC1` (stereo unspecified), the activity change is 21%.

`O=C(NNC(=O)c1ccccc1O)c1ccccc1O`: the activity change is 67.1%.

Regarding `Cc1cccc(NC(=O)c2sc3nc(N4CCOCC4)c4c(c3c2N)CCCC4)c1`, the activity change is 11.3%.

Take `CC(=O)NS(=O)(=O)c1ccc(N/C(N)=N/c2nc(C)cc(C)n2)cc1`: the activity change is 34.9%.

On to `CCCCn1c(N)c(N(CCC(C)C)C(=O)COC(=O)c2cccnc2OCC)c(=O)[nH]c1=O`, for which the activity change is -17.5%.

Consider `COc1ccc(CNC(=O)Cc2ccc(-c3ccccc3)cc2)cc1OC`, for which the activity change is 0.934%.

`COc1cccc2c(=O)n(CC(=O)N3CCCCCC3)ccc12`: the activity change was -3.57%.

On to `C/C(=N\Nc1ccccc1)c1cccs1`, for which the activity change was 40.5%.

As for `Cc1ccc(CNC(=O)CCNC(=O)Cn2ccc3ccccc3c2=O)cc1`, the activity change is -21.6%.

For `CCOC(=O)CSc1nccc(N(C)C)c1C#N`, the activity change was -70.3% (active).

Regarding `COc1ccc(CC(N)c2csc(NC(=O)Nc3ccc(C(C)C)cc3)n2)cc1` (stereo unspecified), the activity change was -108% (active).

On to `CN1CCN(C(=O)c2ccc(-c3ccc(Br)cc3)o2)CC1`, for which the activity change is -71.3% (active).

With `Cc1nn(-c2ccccc2)c(Cl)c1/C=N/NC(=O)c1nn(C)cc1[N+](=O)[O-]`, the activity change was -65.7% (active).

Take `O=C(NC1CCCCCC1)c1cccnc1Sc1ccc(Cl)cc1`: the activity change is 1.6%.

Take `Cc1ccc(OCC(=O)Nc2ccc(N3CCN(C(=O)c4ccco4)CC3)cc2)c(C)c1`: the activity change was -61.6% (active).

In the case of `CCc1nc2c(OCCOc3ccccc3)cccn2c1N(C=O)Cc1ccc(OC)cc1`, the activity change was 29.8%.

As for `CCOC(=O)c1c(-c2ccccc2)oc2ccc(OCC(=O)NN)cc12`, the activity change is -28.6%.

In the case of `COc1ccc(C(C(O)C(=O)c2c[nH]c3ccccc23)N2CCN(c3ccccc3)CC2)cc1` (stereo unspecified), the activity change was 14.4%.

`Cc1ccc(O)c(CNc2nc3ccccc3[nH]2)c1`: the activity change is -5.71%.

With `COc1ccccc1NC(=O)CSc1nc2sc3c(c2c(=O)n1-c1ccccc1)CCN(C)C3`, the activity change was -4.77%.

Turning to `C#CCOc1ccccc1/C=C1/C(=O)ON=C1C`, the activity change was -15%.

For `COC(=O)c1ccc2nc(-c3ccc(OC)c(OC)c3)c(Cc3ccccc3)n2c1`, the activity change was -9.54%.

For `O=C(NCCc1ccc(Cl)cc1)c1cccc(N2CCCC2=O)c1`, the activity change was -5.88%.

Take `COc1ccc(C(=O)c2oc3ccc(Br)cc3c2NC(C)=O)cc1`: the activity change is -26.9%.

As to `Brc1ccc(OCCn2ccnc2)cc1`, the activity change was -15%.

Take `Cc1ccc(C(CNC(=O)Nc2cccc(C)c2)N2CCN(C)CC2)cc1` (stereo unspecified): the activity change was -20.1%.

Regarding `O=C(Nc1ccc(S(=O)(=O)Nc2ccccn2)cc1)c1ccccc1`, the activity change result is “inactive”.

Take `O=C(N/N=C/c1cccc(Br)c1)c1ccc(N2CCCC2=O)cc1`: the activity change is -55.3% (active).

Take `CC1(c2ccccc2)CC(C)(C)N(C(=O)c2cc([N+](=O)[O-])cc([N+](=O)[O-])c2)c2ccccc21` (stereo unspecified): the activity change is 5.37%.

On to `C=CCOc1ccc(/C=C2/C(=O)ON=C2C)cc1OCC`, for which the activity change was -98.7% (active).

Turning to `COc1cccc(/C=C2\C=C(c3ccc(C)cc3)OC2=O)c1OC(C)=O`, the activity change is -5.9%.

As to `CCCCN(C=O)c1c(CC)nc2c(OCc3ccccc3C(=O)OC)cccn12`, the activity change was 0%.

In the case of `Cc1cnc(C(=O)OCc2c(C)cc(C(C)(C)C)cc2C)cn1`, the activity change is -4.05%.

For the compound `CS(=O)(=O)N1CCN(c2ccc(C(=O)NC3C4CC5CC(C4)CC3C5)cc2[N+](=O)[O-])CC1` (stereo unspecified), the activity change is 5.99%.

For `Cc1cccc(C)c1N1CCN(S(=O)(=O)N2CCOCC2)CC1`, the activity change is 0%.

As to `N#Cc1nc(COc2ccc(Cl)cc2)oc1N1CCCC1`, the activity change was -69.8% (active).

For `CC(C(=O)NCC1CCCCC1)N(C)Cc1cccc(Cl)c1` (stereo unspecified), the activity change was -16.9%.

Consider `Nc1nc(NCCCN2CCOCC2)nc(Nc2ccccc2)c1[N+](=O)[O-]`, for which the activity change is -59.1% (active).

With `O=C1C(Sc2cccc(F)c2)=C[C@@]2(O)CC[C@@H](O)[C@]1(Sc1cccc(F)c1)[C@H]2O`, the activity change was 8.29%.

`O=C(NNC(=O)c1ccc(-c2ccccc2)cc1)Nc1ccccc1`: the activity change is -8.29%.

Consider `CC=CCn1c(SCCCc2ccccc2)nc2c1c(=O)[nH]c(=O)n2C`, for which the activity change is 34.7%.

Take `CNS(=O)(=O)c1ccc(NC(=O)Nc2ccc3c(c2)OCO3)cc1`: the activity change is -52.3% (active).

Turning to `O=C(Nc1ccc(C(=O)O)cc1)/C(=C\c1ccccc1)NC(=O)c1ccc(Br)cc1`, the activity change is -0.689%.

In the case of `N#CCCN(C(=S)Nc1ccc(Cl)c(Cl)c1)C1CCCCC1`, the activity change was -17.1%.

As for `Cc1ccc2c(c1)C1CN(C)CCC1N2C(=S)Nc1ccc(Cl)cc1Cl` (stereo unspecified), the activity change is -84.8% (active).

`O=C(N/N=C/c1ccc(Cl)cc1)c1nc2ccc([N+](=O)[O-])cc2c(=O)[nH]1`: the activity change is 7.76%.

On to `O=C(CCNS(=O)(=O)c1ccccc1)NCCCc1ccccc1`, for which the activity change is 14.3%.

With `O=C(N[C@@H](Cc1c[nH]c2ccccc12)C(=O)O)OCC1c2ccccc2-c2ccccc21`, the activity change is 4.34%.

Regarding `COCCCNC(=O)c1cccc2c(-c3ccc(O)c(OC)c3)coc12`, the activity change is 2.52%.

Take `COc1cc(NC(=O)C2=C(C)OCCS2)c(Cl)cc1C(=O)NCCCN1CCCC(C)C1` (stereo unspecified): the activity change was -28.6%.

As to `Cc1ccc2nc(-c3cccnc3)c(NC3CCCC3)n2c1`, the activity change was -1.15%.
